According to PubChem BioAssay AID1159580 (chemical genetic matrix, 2015):
Screen size: about 5,500 compounds; about 2,000 (36%) were called active. Inconclusive results (about 18%) are left out. Rule as the data show it: active = normalized growth mostly below about 0.91 (no sharp cut-off); inconclusive = no clear call, values can overlap the other calls; inactive = mostly above about 0.92. The list shows a part of the results.

Experiment: chemical genetic growth profiling, strain panel (AID 1159580);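 also: tested at 20 µM; growth read once vehicle control cultures reached saturation at 30 °C; 1 = growth at the plate median or of vehicle wells; lower values mean less growth of the strain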
Details: growth OD

Measured: normalized growth

O=c1c(O)c(-c2ccccc2)oc2cc(O)ccc12
inactive: S. cerevisiae deletion strains, locus YKL009W, strain mrt4, stronger effect = lower value 0.932 | S. cerevisiae deletion strains, locus YKL068W, stronger effect = lower value 0.948 | S. cerevisiae deletion strains, locus YLR102C, strain apc9, stronger effect = lower value 0.935 | S. cerevisiae deletion strains, locus YLR113W, strain HOG1, stronger effect = lower value 1 | S. cerevisiae deletion strains, locus YMR125W, strain sto1, stronger effect = lower value 0.929 | S. cerevisiae deletion strains, locus YNL183C, strain NPR1, stronger effect = lower value 0.98 | S. cerevisiae deletion strains, locus YNL250W, strain rad50, stronger effect = lower value 0.927 | S. cerevisiae deletion strains, locus YNL298W, strain CLA4, stronger effect = lower value 0.914 | S. cerevisiae deletion strains, locus YNL322C, strain KRE1 (second series), stronger effect = lower value 0.971 | S. cerevisiae deletion strains, locus YOL012C, strain htz1 0.446 | S. cerevisiae deletion strains, locus YOR144C, strain elg1, stronger effect = lower value 0.94 | S. cerevisiae deletion strains, locus YOR231W, strain MKK1, stronger effect = lower value 1.03 | S. cerevisiae deletion strains, locus YPL256C, strain CLN2, stronger effect = lower value 1.06 | S. cerevisiae deletion strains, locus YPR141C, strain kar3, stronger effect = lower value 0.942
active: S. cerevisiae deletion strains, locus YKL085W, strain MDH1 (second series), stronger effect = lower value 0.911 | S. cerevisiae deletion strains, locus YKL085W, strain MDH1, stronger effect = lower value 0.911 | S. cerevisiae deletion strains, locus YKL160W, strain elf1, stronger effect = lower value 0.772 | S. cerevisiae deletion strains, locus YKL190W, strain CNB1, stronger effect = lower value 0.4 | S. cerevisiae deletion strains, locus YKR001C, strain vps1, stronger effect = lower value 0.708 | S. cerevisiae deletion strains, locus YKR026C, strain gcn3, stronger effect = lower value 0.879 | S. cerevisiae deletion strains, locus YKR091W, strain srl3, stronger effect = lower value 0.834 | S. cerevisiae deletion strains, locus YLL001W, strain dnm1, stronger effect = lower value 0.827 | S. cerevisiae deletion strains, locus YLL026W, stronger effect = lower value 0.558 | S. cerevisiae deletion strains, locus YLL041C, strain sdh2, stronger effect = lower value 0.85 | S. cerevisiae deletion strains, locus YLR027C, strain aat2, stronger effect = lower value 0.701 | S. cerevisiae deletion strains, locus YLR039C, strain RIC1, stronger effect = lower value 0.236 | S. cerevisiae deletion strains, locus YLR058C, strain SHM2, stronger effect = lower value 0.514 | S. cerevisiae deletion strains, locus YLR221C, strain rsa3, stronger effect = lower value 0.759 | S. cerevisiae deletion strains, locus YLR258W, strain gsy2, stronger effect = lower value 0.699 | S. cerevisiae deletion strains, locus YLR262C, strain YPT6 (second series), stronger effect = lower value 0.341 | S. cerevisiae deletion strains, locus YLR262C, strain YPT6, stronger effect = lower value 0.263 | S. cerevisiae deletion strains, locus YLR268W, strain sec22, stronger effect = lower value 0.62 | S. cerevisiae deletion strains, locus YLR320W, strain mms22, stronger effect = lower value 0.674 | S. cerevisiae deletion strains, locus YLR330W, strain CHS5, stronger effect = lower value 0.663 | S. cerevisiae deletion strains, locus YLR342W, strain FKS1 (second series), stronger effect = lower value 0.51 | S. cerevisiae deletion strains, locus YLR342W, strain FKS1, stronger effect = lower value 0.765 | S. cerevisiae deletion strains, locus YLR357W, strain rsc2, stronger effect = lower value 0.717 | S. cerevisiae deletion strains, locus YLR370C, strain arc18, stronger effect = lower value 0.738 | S. cerevisiae deletion strains, locus YLR371W, strain rom2, stronger effect = lower value 0.636 | S. cerevisiae deletion strains, locus YLR384C, strain iki3, stronger effect = lower value 0.906 | S. cerevisiae deletion strains, locus YLR418C, strain cdc73, stronger effect = lower value 0.357 | S. cerevisiae deletion strains, locus YML016C, strain PPZ1, stronger effect = lower value 0.455 | S. cerevisiae deletion strains, locus YML032C, strain rad52, stronger effect = lower value 0.872 | S. cerevisiae deletion strains, locus YML120C, strain ndi1, stronger effect = lower value 0.887 | S. cerevisiae deletion strains, locus YML124C, strain tub3, stronger effect = lower value 0.827 | S. cerevisiae deletion strains, locus YMR058W, strain fet3, stronger effect = lower value 0.104 | S. cerevisiae deletion strains, locus YMR078C, strain ctf18, stronger effect = lower value 0.909 | S. cerevisiae deletion strains, locus YMR129W, stronger effect = lower value 0.838 | S. cerevisiae deletion strains, locus YMR205C, strain PFK2, stronger effect = lower value 0.639 | S. cerevisiae deletion strains, locus YMR223W, strain ubp8, stronger effect = lower value 0.685 | S. cerevisiae deletion strains, locus YMR231W, strain pep5, stronger effect = lower value 0.336 | S. cerevisiae deletion strains, locus YMR307W, strain GAS1, stronger effect = lower value 0.328 | S. cerevisiae deletion strains, locus YNL067W, strain RPL9B, stronger effect = lower value 0.496 | S. cerevisiae deletion strains, locus YNL071W, strain lat1, stronger effect = lower value 0.709 | S. cerevisiae deletion strains, locus YNL128W, strain TEP1, stronger effect = lower value 0.319 | S. cerevisiae deletion strains, locus YNL153C, strain GIM3, stronger effect = lower value 0.577 | S. cerevisiae deletion strains, locus YNL209W, strain ssb2, stronger effect = lower value 0.335 | S. cerevisiae deletion strains, locus YNL233W, strain BNI4, stronger effect = lower value 0.479 | S. cerevisiae deletion strains, locus YNL248C, strain rpa49, stronger effect = lower value 0.859 | S. cerevisiae deletion strains, locus YNL271C, strain bni1, stronger effect = lower value 0.858 | S. cerevisiae deletion strains, locus YNL307C, strain MCK1, stronger effect = lower value 0.745 | S. cerevisiae deletion strains, locus YNL322C, strain KRE1, stronger effect = lower value 0.415 | S. cerevisiae deletion strains, locus YNR049C, strain mso1, stronger effect = lower value 0.895 | S. cerevisiae deletion strains, locus YNR052C, strain pop2, stronger effect = lower value 0.713 | S. cerevisiae deletion strains, locus YOL006C, strain TOP1, stronger effect = lower value 0.167 | S. cerevisiae deletion strains, locus YOL147C, strain pex11, stronger effect = lower value 0.914 | S. cerevisiae deletion strains, locus YOR001W, strain rrp6, stronger effect = lower value 0.873 | S. cerevisiae deletion strains, locus YOR061W, strain CKA2, stronger effect = lower value 0.682 | S. cerevisiae deletion strains, locus YOR069W, strain VPS5, stronger effect = lower value 0.614 | S. cerevisiae deletion strains, locus YOR070C, strain gyp1, stronger effect = lower value 0.739 | S. cerevisiae deletion strains, locus YOR080W, strain dia2, stronger effect = lower value 0.777 | S. cerevisiae deletion strains, locus YOR083W, strain WHI5, stronger effect = lower value 0.695 | S. cerevisiae deletion strains, locus YOR106W, strain vam3, stronger effect = lower value 0.27 | S. cerevisiae deletion strains, locus YOR136W, strain idh2, stronger effect = lower value 0.909 | S. cerevisiae deletion strains, locus YOR184W, strain ser1, stronger effect = lower value 0.5 | S. cerevisiae deletion strains, locus YOR265W, strain rbl2, stronger effect = lower value 0.71 | S. cerevisiae deletion strains, locus YOR270C, strain vph1, stronger effect = lower value 0.306 | S. cerevisiae deletion strains, locus YOR290C, strain snf2, stronger effect = lower value 0.754 | S. cerevisiae deletion strains, locus YOR316C, strain cot1, stronger effect = lower value 0.903 | S. cerevisiae deletion strains, locus YPL051W, strain arl3, stronger effect = lower value 0.439 | S. cerevisiae deletion strains, locus YPL055C, strain LGE1, stronger effect = lower value 0.363 | S. cerevisiae deletion strains, locus YPL078C, strain atp4, stronger effect = lower value 0.845 | S. cerevisiae deletion strains, locus YPL106C, strain sse1, stronger effect = lower value 0.65 | S. cerevisiae deletion strains, locus YPL240C, strain hsp82, stronger effect = lower value 0.81 | S. cerevisiae deletion strains, locus YPL241C, strain CIN2, stronger effect = lower value 0.719 | S. cerevisiae deletion strains, locus YPR119W, strain clb2, stronger effect = lower value 0.931 | S. cerevisiae deletion strains, locus YPR163C, strain tif3, stronger effect = lower value 0.844 | S. cerevisiae deletion strains, locus YPR167C, strain met16, stronger effect = lower value 0.734 | S. cerevisiae deletion strains, strain wtn01, stronger effect = lower value 0.751 | S. cerevisiae strains, strain wild type, stronger effect = lower value 0.246
